# Hit rate of the full screen: of about 3,200 compounds, about 300 (9.4%) showed activity. The full list was thinned out, with actives kept by preference.
# System: A673/TR/shEF
# Assay: cell viability (LOESS-normalised, relative to median of negative controls) (log2 ratio); higher = more viable cells (less compound effect), active = hit call of the paper (over 3 MAD below the median)
# Settings: treatment time: 72 h
# Summary of the method: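 Viability of A673/TR/shEF Ewing sarcoma cells was determined by CellTiter-Glo luminescence. The cells, at 1,500 per well in 384-well plates, were grown with or without doxycycline from 24 h before compound addition to switch on EWS-FLI1 shRNA knockdown, then exposed for three days to library compounds at two or more concentrations or to DMSO controls. Signals were LOESS-corrected plate by plate, normalised to the negative-control median and log2-transformed.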
# [1] = 0.103 µM, library screen: screen3, EWS-FLI1 expression: high (no doxycycline)
# [2] = 0.103 µM, library screen: screen3, EWS-FLI1 expression: low (doxycycline-induced shRNA knockdown)
# [3] = 0.25 µM, library screen: screen1, EWS-FLI1 expression: high (no doxycycline)
# [4] = 0.25 µM, library screen: screen1, EWS-FLI1 expression: low (doxycycline-induced shRNA knockdown)
# [5] = 0.25 µM, library screen: screen2, EWS-FLI1 expression: high (no doxycycline)
# [6] = 0.25 µM, library screen: screen2, EWS-FLI1 expression: low (doxycycline-induced shRNA knockdown)
# [7] = 0.308 µM, library screen: screen3, EWS-FLI1 expression: high (no doxycycline)
# [8] = 0.308 µM, library screen: screen3, EWS-FLI1 expression: low (doxycycline-induced shRNA knockdown)
# [9] = 0.926 µM, library screen: screen3, EWS-FLI1 expression: high (no doxycycline)
# [10] = 0.926 µM, library screen: screen3, EWS-FLI1 expression: low (doxycycline-induced shRNA knockdown)
# [11] = 2.5 µM, library screen: screen1, EWS-FLI1 expression: high (no doxycycline)
# [12] = 2.5 µM, library screen: screen1, EWS-FLI1 expression: low (doxycycline-induced shRNA knockdown)
# [13] = 2.5 µM, library screen: screen2, EWS-FLI1 expression: high (no doxycycline)
# [14] = 2.5 µM, library screen: screen2, EWS-FLI1 expression: low (doxycycline-induced shRNA knockdown)
# [15] = 2.8 µM, library screen: screen3, EWS-FLI1 expression: high (no doxycycline)
# [16] = 2.8 µM, library screen: screen3, EWS-FLI1 expression: low (doxycycline-induced shRNA knockdown)
# [17] = 8.3 µM, library screen: screen3, EWS-FLI1 expression: high (no doxycycline)
# [18] = 8.3 µM, library screen: screen3, EWS-FLI1 expression: low (doxycycline-induced shRNA knockdown)
# [19] = 25 µM, library screen: screen3, EWS-FLI1 expression: high (no doxycycline)
# [20] = 25 µM, library screen: screen3, EWS-FLI1 expression: low (doxycycline-induced shRNA knockdown)
# [21] = 0.025 µM, library screen: screen1, EWS-FLI1 expression: high (no doxycycline)
# [22] = 0.025 µM, library screen: screen1, EWS-FLI1 expression: low (doxycycline-induced shRNA knockdown)
# [23] = 25 µM, library screen: screen1, EWS-FLI1 expression: high (no doxycycline)
# [24] = 25 µM, library screen: screen1, EWS-FLI1 expression: low (doxycycline-induced shRNA knockdown)
smiles,measurement,setting,value
O=C1c2c(O)ccc(O)c2C(=O)c2c(NCCNCCO)ccc(NCCNCCO)c21,cell viability (log2),[1],-0.962 (active)
same,cell viability (log2),[2],-0.246 (active)
same,cell viability (log2),[3],-1.93 (active)
same,cell viability (log2),[4],-0.576 (active)
same,cell viability (log2),[5],-2.25 (active)
same,cell viability (log2),[6],-0.221 (active)
same,cell viability (log2),[7],-1.25 (active)
same,cell viability (log2),[8],-0.351 (active)
same,cell viability (log2),[9],-1.51 (active)
same,cell viability (log2),[10],-0.325 (active)
same,cell viability (log2),[11],-4.22 (active)
same,cell viability (log2),[12],-3.67 (active)
same,cell viability (log2),[13],-2.87 (active)
same,cell viability (log2),[14],-0.985 (active)
same,cell viability (log2),[15],-2.02 (active)
same,cell viability (log2),[16],-0.758 (active)
same,cell viability (log2),[17],-3.96 (active)
same,cell viability (log2),[18],-3.09 (active)
same,cell viability (log2),[19],-4.26 (active)
same,cell viability (log2),[20],-4.25 (active)
NC(N)=NCCC[C@H](N[C@H](CCC(=O)O)C(=O)O)C(=O)O,cell viability (log2),[3],0.0848 (inactive)
same,cell viability (log2),[4],0.0238 (inactive)
same,cell viability (log2),[11],0.123 (inactive)
same,cell viability (log2),[12],0.0291 (inactive)
O=P(O)(O)C(O)c1ccc2ccccc2c1 (stereo unspecified),cell viability (log2),[21],0.0997 (inactive)
same,cell viability (log2),[22],0.0649 (inactive)
same,cell viability (log2),[3],0.143 (inactive)
same,cell viability (log2),[4],-0.0248 (inactive)
same,cell viability (log2),[11],0.0554 (inactive)
same,cell viability (log2),[12],0.0311 (inactive)
same,cell viability (log2),[23],0.0292 (inactive)
same,cell viability (log2),[24],0.0551 (inactive)
C/C(=C\C(=O)Nc1ccccc1C(=O)O)c1ccc2ccccc2c1,cell viability (log2),[1],0.0459 (inactive)
same,cell viability (log2),[2],0.0279 (inactive)
same,cell viability (log2),[7],-0.00745 (inactive)
same,cell viability (log2),[8],-0.00325 (inactive)
same,cell viability (log2),[9],-0.0219 (inactive)
same,cell viability (log2),[10],0.0436 (inactive)
same,cell viability (log2),[15],0.00499 (inactive)
same,cell viability (log2),[16],-1.3e-05 (inactive)
same,cell viability (log2),[17],-0.0171 (inactive)
same,cell viability (log2),[18],0.0177 (inactive)
same,cell viability (log2),[19],0.0665 (inactive)
same,cell viability (log2),[20],0.0416 (inactive)
C=CC(=O)c1ccc2ccccc2c1,cell viability (log2),[21],0.279
same,cell viability (log2),[22],0.0903 (inactive)
same,cell viability (log2),[3],0.286
same,cell viability (log2),[4],0.00371 (inactive)
same,cell viability (log2),[11],-0.264 (active)
same,cell viability (log2),[12],0.198 (inactive)
same,cell viability (log2),[23],-0.287 (active)
same,cell viability (log2),[24],-0.0301 (inactive)
NC(=O)c1cc[n+](CC2=C(C(=O)O)N3C(=O)[C@@H](NC(=O)C(c4ccccc4)S(=O)(=O)O)[C@H]3SC2)cc1 (stereo partly specified),cell viability (log2),[3],-0.0396 (inactive)
same,cell viability (log2),[4],0.081 (inactive)
same,cell viability (log2),[11],-0.00797 (inactive)
same,cell viability (log2),[12],0.0119 (inactive)
CN1CCN(c2nc3ccccn3c(=O)c2/C=C2\SC(=S)N(C)C2=O)CC1,cell viability (log2),[3],0.017 (inactive)
same,cell viability (log2),[4],-0.00298 (inactive)
same,cell viability (log2),[11],0.0372 (inactive)
same,cell viability (log2),[12],-0.00837 (inactive)
COc1ccc(-c2cc(=O)c3c(O)cc(O[C@@H]4O[C@H](CO[C@@H]5O[C@@H](C)[C@H](O)[C@@H](O)[C@H]5O)[C@@H](O)[C@H](O)[C@H]4O)cc3o2)cc1O,cell viability (log2),[3],-0.0892 (active)
same,cell viability (log2),[4],0.0382 (inactive)
same,cell viability (log2),[11],-0.0968 (active)
same,cell viability (log2),[12],0.0709 (inactive)
COc1ccc(-c2cc(=O)c3c(O)cc(O[C@@H]4O[C@H](CO[C@@H]5O[C@@H](C)[C@H](O)[C@@H](O)[C@H]5O)[C@@H](O)[C@H](O)[C@H]4O)cc3o2)cc1,cell viability (log2),[3],0.0703 (inactive)
same,cell viability (log2),[4],0.0696 (inactive)
same,cell viability (log2),[11],0.0879 (inactive)
same,cell viability (log2),[12],0.0994 (inactive)
COc1ccc(-c2cc(=O)c3c(O)cc(O)cc3o2)cc1O,cell viability (log2),[3],-0.0193 (inactive)
same,cell viability (log2),[4],-0.536 (inactive)
same,cell viability (log2),[11],-0.0793 (inactive)
same,cell viability (log2),[12],0.0681 (inactive)
COc1ccc(-c2cc(=O)c3c(O)c(OC)c(OC)cc3o2)cc1O,cell viability (log2),[3],-0.076 (inactive)
same,cell viability (log2),[4],-0.0378 (inactive)
same,cell viability (log2),[11],-0.654 (active)
same,cell viability (log2),[12],-0.145 (inactive)
COc1ccc(-c2cc(=O)c3c(O)c(OC)c(OC4OC(COC5OC(C)C(O)C(O)C5O)C(O)C(O)C4O)cc3o2)cc1 (stereo unspecified),cell viability (log2),[3],0.0877 (inactive)
same,cell viability (log2),[4],0.0838 (inactive)
same,cell viability (log2),[11],0.171 (inactive)
same,cell viability (log2),[12],0.116 (inactive)
COc1cc(O)c2c(=O)cc(-c3ccc(OC)c(O)c3)oc2c1,cell viability (log2),[3],0.0474 (inactive)
same,cell viability (log2),[4],0.00819 (inactive)
same,cell viability (log2),[11],0.132 (inactive)
same,cell viability (log2),[12],0.0369 (inactive)
COC(=O)C(O)[C@H]1C(C)(C)[C@@H](OC(C)=O)[C@@H]2CC3=C4CC(=O)O[C@@H](c5ccoc5)[C@]4(C)CCC3[C@@]1(C)C2=O (stereo partly specified),cell viability (log2),[3],0.11 (inactive)
same,cell viability (log2),[4],0.119 (inactive)
same,cell viability (log2),[11],0.15 (inactive)
same,cell viability (log2),[12],0.0885 (inactive)
CC(=O)O[C@H]1CC[C@@]2(C)C(=CC[C@H]3[C@@H]4CC[C@H]([C@H](C)CCCC(C)C)[C@@]4(C)CC[C@@H]32)C1,cell viability (log2),[3],0.0694 (inactive)
same,cell viability (log2),[4],0.0487 (inactive)
same,cell viability (log2),[11],0.14 (inactive)
same,cell viability (log2),[12],0.0189 (inactive)
O=C(O)C1CC(C2CCCCN2)CN2CCCCC12 (stereo unspecified),cell viability (log2),[3],0.039 (inactive)
same,cell viability (log2),[4],0.0346 (inactive)
same,cell viability (log2),[11],0.146 (inactive)
same,cell viability (log2),[12],0.0208 (inactive)
CC(N)=NCCC[C@H](N)C(=O)O,cell viability (log2),[5],0.0627 (inactive)
same,cell viability (log2),[6],0.0753 (inactive)
same,cell viability (log2),[13],-0.0275 (inactive)
same,cell viability (log2),[14],0.0731 (inactive)
COc1ccccc1CNC(=O)CN(c1ccc(Cl)cc1)S(C)(=O)=O,cell viability (log2),[3],-0.0129 (inactive)
same,cell viability (log2),[4],0.0689 (inactive)
same,cell viability (log2),[11],0.0751 (inactive)
same,cell viability (log2),[12],0.0379 (inactive)
C=C1CCC(C2CC(=O)OC2=O)C(=O)CCC2C1CC2(C)C (stereo unspecified),cell viability (log2),[3],0.1 (inactive)
same,cell viability (log2),[4],0.128 (inactive)
same,cell viability (log2),[11],0.0855 (inactive)
same,cell viability (log2),[12],0.0593 (inactive)
Cc1nnc(SCC(=O)N2c3ccccc3-c3c(ssc3=S)C2(C)C)s1,cell viability (log2),[3],0.0582 (inactive)
same,cell viability (log2),[4],0.0648 (inactive)
same,cell viability (log2),[11],0.115 (inactive)
same,cell viability (log2),[12],0.255 (inactive)
CC(C)=CCC/C(C)=C/C=C/C(C)=C/C=C/C(C)=C/C=C/C=C(C)/C=C/C=C(C)/C=C/C=C(\C)CCC=C(C)C,cell viability (log2),[3],0.149 (inactive)
same,cell viability (log2),[4],0.105 (inactive)
same,cell viability (log2),[11],0.156 (inactive)
same,cell viability (log2),[12],0.123 (inactive)

# From the supplement of paper PMC6089552
